This note sets out measurements from PubChem BioAssay (NCI).

SMILES strings stand for the structures. This is part of a sample that, as a whole, favours compounds with a hit. Of some 83,000 tested, about 20% had one in any assay.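 Negative percent growth values reflect cell death: -40 means 40% of the cells present at the start died, and -100 means all died.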 A number with no mark means an inactive call. Active and inactive are the calls of the source. Rule for the calls: active = growth percent below 10; inactive = the rest.

This assay has as its system SR leukemia. Description: NCI-60 one-dose screen, 48 h (100 = growth as untreated, 0 = no growth, -100 = all killed). The conditions noted are these: 10 µM unless noted.
As to `O=S(=O)(NCCNc1nccc(-n2cnc3ccccc32)n1)c1ccc(Br)cc1`, the growth was 75.1%.

As to `NS(=O)(=O)c1ccc(Nc2nc(N/N=C/c3ccccn3)nc(Nc3ccccc3)n2)cc1`, the growth is 12.5%.

As for `NC(N)=Nc1ccc(Oc2cccc(Nc3ccc(Br)c(C(F)(F)F)c3)c2)cc1`, the growth is -43.5% (active).

On to `O=c1[nH]c2ccccc2cc1CSc1ccccc1Nc1nccc(-c2ccc(Cl)cc2)n1`, for which the growth was 99.2%.

`COc1ccccc1C(=O)Nc1cccc2c1C(=O)C(=O)C=C2`: the growth was 58.2%.

With `CCO/C=N/C1=C(C#N)C(c2ccc(F)cc2)c2sc3c(C)cccc3c2O1` (centres undefined), the growth is 17.3%.

For the molecule `O=C(NNc1nc2cc(F)ccc2n2c(CN3CCCC3)ccc12)c1cnccn1`, the growth is 4.32% (active).

For the molecule `COc1cc(-c2nn(C(C)(C)C)cc2-c2ccnc(NCCCNS(=O)(=O)c3ccccc3)n2)ccc1Cl`, the growth was 56%.

`O=C(NCc1ncc[nH]1)c1ccc(-c2nc3ccc4[nH]ncc4c3c3c2CCCC3)cc1`: the growth was -52.6% (active).

Regarding `O=C(NNc1nc2cc(F)ccc2n2c(CO)ccc12)c1cnccn1`, the growth was 5.16% (active).

In the case of `O=[N+]([O-])c1cc(/C=N/Nc2nc(N/N=C/c3ccc(Cl)c([N+](=O)[O-])c3)nc(N3CCCCC3)n2)ccc1Cl`, the growth is 63.2%.

As for `COc1c(N2CC3CCCNC3C2)c(F)cc2c(=O)c(C(=O)N/N=C/c3ccccc3)cn(C3CC3)c12` (centres undefined), the growth was 8.2% (active).

`O=C(CNc1nc(-c2cccc([N+](=O)[O-])c2)cs1)Nc1cccc(Cl)c1`: the growth is 94.9%.

Turning to `O=S(=O)(NCCNc1nccc(-n2cnc3ccccc32)n1)c1ccc(C(F)(F)F)cc1`, the growth was 35.5%.

As for `CC(C)(C)c1ccc(C(=O)Nc2sc3c(c2C(N)=O)CC/C(=N\O)C3)cc1`, the growth is 6.35% (active).

As for `CC(=O)c1nnn(-c2c(C(=O)n3nc(C)cc3C)sc(=S)n2-c2ccccc2)c1C`, the growth is 109%.

Consider `CNC(=O)c1c(NC(=O)c2ccccc2C(F)(F)F)sc2c1CCC(=O)C2`, for which the growth was 29%.

Consider `O=C(NNc1nc2cc(F)c(F)cc2n2cccc12)c1cnccn1`, for which the growth was 15.3%.

In the case of `COc1cc(Nc2c(C#N)cnn3cc(-c4cnn(CC(C)(C)O)c4)cc23)ccc1Cl`, the growth was 24.3%.

In the case of `CCCCCCCn1cc2c(N[C@H](C)c3ccccc3)ncnc2n1`, the growth was 99.5%.

Turning to `O=C(Cn1cc(-c2ccccc2)nn1)Nc1nc(-c2ccc(Cl)cc2)cs1`, the growth was 98.6%.

Turning to `CCOC(=O)C(=O)CC(=O)N1C(=S)NC(=O)C1CC(C)C` (centres undefined), the growth was 112%.

Regarding `O=C1Nc2ccccc2/C1=C/c1ccc(CO)n1-c1ccc(Cl)cc1`, the growth was 35.5%.

For the molecule `CCO/C=N/C1=C(C#N)C(c2ccc(OC)cc2)c2sc3c(CC)cccc3c2O1` (centres undefined), the growth was 20.1%.

Regarding `O=C1[C@@H]2Cc3c([nH]c4ccccc34)[C@H](c3c(Cl)cccc3Cl)N2C(=O)CN1C1CCN(CC2CCCCC2)CC1`, the growth is -0.527% (active).

Turning to `Cc1nn(-c2ccccc2)c2ncnc(N/N=C/c3cccc(O)c3)c12`, the growth is 30.8%.

Take `CS(=O)(=O)Nc1cc(-c2ccc3ncc(C#N)c(NCc4cccc(F)c4)c3c2)cnc1Cl`: the growth was 2.9% (active).

With `Cc1ccc(-n2cc(/C=C/C(=O)c3ccc(O)cc3)c(-c3ccc(S(C)(=O)=O)cc3)n2)cc1`, the growth was 55.1%.

On to `CC1(C)NCCC[C@]2(C)[C@H]3C/C(=N\O)C4[C@@H]5C[C@@](C)(CO)CC[C@]5(C)CC[C@@]4(C)[C@]3(C)CC[C@@H]12` (some centres undefined), for which the growth is 81.2%.

For `C#CCNC1CCC(c2csc(C#C)n2)=C1C` (centres undefined), the growth is 2.46% (active).

In the case of `NS(=O)(=O)c1ccc(Nc2nc(Nc3ccccc3)nc3nnc(SCC(=O)NC4CCCCC4)n23)cc1`, the growth is 97.7%.

For `O=C(CNc1nc(-c2cccc([N+](=O)[O-])c2)cs1)Nc1cccc([N+](=O)[O-])c1`, the growth is 2.66% (active).

Take `O=C(CSc1nc2ccccc2c(=O)n1-c1ccc(Cl)cc1)N/N=C/c1ccc(N2CCCCC2)cc1`: the growth was 74.8%.

For `O=C(c1ccc(Cl)cc1)C1[C@H](c2ccc(Cl)cc2)[C@@H](c2ccccc2)NC12C(=O)Nc1ccccc12` (some centres undefined), the growth was 3.54% (active).

For the molecule `CC(=O)c1ccc(Nc2nc(SCC(C)C)nc(-c3ccc(F)cc3)c2C#N)cc1`, the growth was 102%.

As to `Fc1ccc(-c2cc3nc(C(Cl)Cl)nc(-c4ccc(F)cc4)n3n2)cc1`, the growth was 3.96% (active).

As to `CNc1ncc2cc(-c3ccc(-c4ncccc4F)cc3Cl)c(=O)n(CC3OCC(N)CO3)c2n1` (centres undefined), the growth is 32.2%.

As to `C#C[C@]1(O)CC[C@H]2[C@@H]3CC=C4c5sc(-c6ccc7c(c6)OCO7)nc5CC[C@]4(C)[C@H]3CC[C@@]21C`, the growth was 16.9%.

With `C=CCn1c(SCC(=O)Nc2ccc(C(=O)/C=C/c3ccc(C)cc3)cc2)nnc1-c1c[nH]c2ccccc12`, the growth is 71.7%.
